# Reference: PubChem BioAssay
# Where “and” joins values, the source holds several entries; their conditions need not be identical. Identical values can stand only once. For part of these data: Measured potencies and affinities stand elsewhere. Calls of active or inactive are those of the source.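 Rule for the calls, unless noted: active = compounds whose cell count with miR-34 switched on is under 0.7 times the count with it off; inactive = the rest.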
# Assays:
# [1] = blockers of polyQ-driven CASP3 activation – cell-based (AID 1583); conditions: polyglutamine-induced caspase-3 activation, cell assay; stronger effect = higher value;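 tested at 10 µM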
# [2] = yeast 75Q aggregation reduction – 75Q-TubU reporter (AID 1593); conditions: Yeast 75Q polyglutamine aggregation reporter
# [3] = restoration of touch response, mutant HTT neurons – whole organism, C. elegans mechanosensory neurons, N-terminal huntingtin (AID 1599); conditions: C. elegans polyQ-huntingtin mechanosensory neurons, stronger effect = higher value
# [4] = blockers of cytochrome c efflux from mitochondria – biochemical, purified mitochondria (AID 1603); conditions: stronger effect = lower value;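 note: mouse liver mitochondria challenged with calcium chloride; signal normalized to the plate average as 100%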
# [5] = polyglutamine aggregate formation blockers (AID 1604); conditions: polyglutamine-induced protein aggregation inhibition assay; stronger effect = higher value; tested at 2.5 µM
# [6] = glutamate transport activators, MN-1 cells, MN-1 cell line (AID 1612); conditions: MN-1 motor neuron cells, stronger effect = higher value;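 note: tested at 1 µM final; 0% = mean of DMSO vehicle wells on each plate; positive means more glutamate uptake than control and negative means less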
# [7] = GFP-Q80 aggregate reduction, neuronal-like cells, cell-based, NGF-treated PC12, GFPQ80 (AID 1614); conditions: PC12 NGF-treated GFP-polyQ80 inclusion reduction;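 note: lower means fewer inclusions and 0 means no inclusions at all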
# [8] = 75Q-TubH aggregate inhibition, S. cerevisiae, yeast (AID 1616); conditions: S. cerevisiae 75Q-TubH polyglutamine aggregation suppression; stronger effect = higher value
# [9] = compounds altering circadian rhythm period length – cell-based, LOPAC library, luminescence reporter (AID 2774; call rule not given here;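 note: values are relative to mean of DMSO wells on each plate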); conditions: circadian reporter cells, at 7 µM, actives lie on both sides
# [10] = P. berghei load reduction in hepatocytes – cell-based, HepG2, luciferase luminescence, HepG2 viability, primary screen (AID 624349; in the data active = parasite load remaining mostly below about 12%, no sharp cut-off; inactive = mostly above about 10%;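 note: 100% = mean of DMSO negative control wells on the same plate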); conditions: P. berghei liver stage in HepG2, luciferase luminescence, concentration not given here; parasite load remaining: stronger effect = lower value; viability: measured here: HepG2 viability without parasites
# [11] = tested on: Hepatitis C virus NS3 helicase; experiment: blockers of NS3h binding to ssDNA – biochemical, fluorescence polarization, LOPAC1280 library, primary screen (AID 687035; in the data active = inhibition above about 37%); conditions: Purified HCV NS3 helicase, Cy5-dT15 ssDNA binding fluorescence polarization; stronger effect = higher value; concentration not given here
# [12] = target: 6-phosphogluconate dehydrogenase, decarboxylating (Homo sapiens) (UniProt P52209); experiment: inhibition of human phosphogluconate dehydrogenase – biochemical, recombinant enzyme, NADPH absorbance, primary screen (AID 1159550;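 active = at least 20% inhibition of 6-phosphogluconate dehydrogenase activity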); conditions: recombinant 6PGD, NADPH absorbance 341 nm; at 10 µM; stronger effect = higher value
# [13] = EMT-state selective cytotoxicity in co-culture – imaging, PC-3E GFP, TEM4-18 mCherry, primary screen (AID 1345086;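 active = compounds killing one labelled cell type while sparing the other, by normalised counts and ratio limits, not self-fluorescent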;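 for all read-outs here: cells exposed to compound for 72 h before imaging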;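 for red/green cell ratio (normalised): normalised mesenchymal count divided by normalised epithelial count so high means epithelial killing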); conditions: PC-3E GFP / TEM4-18 mCherry co-culture, imaging cell counts, at 1 µM; for red/green cell ratio (normalised): actives lie on both sides, counts scaled to control wells, 1 = unselective
# [14] = viability loss with induced miR-34 in A549 – imaging, A549 dox-inducible miR-34, nuclei and caspase counts, primary screen (AID 1347080); conditions: A549 miR-34 inducible, Hoechst nuclei count, 48 h
# [15] = blockers of cellular phospholipid synthesis – cell-based, LOPAC library, screen 4, primary screen (AID 1347384; call rule not given here); conditions: animal cells, phospholipid biosynthesis inhibition screen; at 10 µM
# [16] = galactose survival enhancers in mitochondrial complex I cybrids – cell-based, galactose medium, ATP luminescence, primary screen (AID 1645843;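 active = z-score of at least 1.8 in each of two replicates, scored against plate mean and spread of sample wells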;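 note: positive z means more ATP and so rescue of galactose-driven cybrid death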); conditions: complex I mutant cybrid cells, 72 h, stronger effect = higher value
# [17] = MELAS cybrid and Rieske KO viability enhancers – cell-based, MELAS cybrids, Rieske KO mouse fibroblasts, CellTiter-Glo, primary screen (AID 1508586;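 active = mean z-score across replicates of 1.96 or higher in either the MELAS or the Rieske mutant cell line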;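 note: z relative to plate mean and SD of compound and empty wells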); conditions: low glucose
# [18] = target: NAD(+) hydrolase SARM1 (Homo sapiens) (UniProt Q6SZW1); experiment: blocking NAD cleavage by SARM1 SAM-TIR – cell lysate, NAD-Glo luminescence (AID 1508614;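 active = compound whose remaining NAD level is above about 45 nM, limit read from the data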;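 note: higher remaining NAD means stronger inhibition of SARM1 NADase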); conditions: SAM-TIR HEK293T lysate NADase, at 1 µM, stronger effect = higher value
# [19] = target: Mitogen-activated protein kinase 7 (Homo sapiens) (UniProt Q13164); experiment: Gal4-ERK5 driven luciferase induction – cell-based, HTS, primary screen (AID 1508626;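 active = luciferase signal above three times the same-plate solvent-only control wells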;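 note: luciferase driven by Gal4-ERK5 fusion binding five Gal4 sites before minimal TATA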); conditions: HeLa Gal4-ERK5 transactivation, 18 h, at 5 µM, stronger effect = higher value
# [20] = measured here: epithelial PC-3E GFP cell survival
# [21] = measured here: mesenchymal TEM4-18 mCherry cell survival
# [22] = stronger effect = lower value, cell number ratio, induced over uninduced
# [23] = measured here: relative caspase fold change +Dox/-Dox
# [24] = measured here: total cells with miR-34 induction, stronger effect = lower value
# [25] = measured here: total cells without miR-34 induction
# [26] = MELAS cybrid survival, CellTiter-Glo 48 h, stronger effect = higher value
# [27] = Rieske KO mouse fibroblast survival, CellTiter-Glo 72 h
# 6-phosphogluconate dehydrogenase, decarboxylating (Homo sapiens), sequence (P52209 whole entry, looked up): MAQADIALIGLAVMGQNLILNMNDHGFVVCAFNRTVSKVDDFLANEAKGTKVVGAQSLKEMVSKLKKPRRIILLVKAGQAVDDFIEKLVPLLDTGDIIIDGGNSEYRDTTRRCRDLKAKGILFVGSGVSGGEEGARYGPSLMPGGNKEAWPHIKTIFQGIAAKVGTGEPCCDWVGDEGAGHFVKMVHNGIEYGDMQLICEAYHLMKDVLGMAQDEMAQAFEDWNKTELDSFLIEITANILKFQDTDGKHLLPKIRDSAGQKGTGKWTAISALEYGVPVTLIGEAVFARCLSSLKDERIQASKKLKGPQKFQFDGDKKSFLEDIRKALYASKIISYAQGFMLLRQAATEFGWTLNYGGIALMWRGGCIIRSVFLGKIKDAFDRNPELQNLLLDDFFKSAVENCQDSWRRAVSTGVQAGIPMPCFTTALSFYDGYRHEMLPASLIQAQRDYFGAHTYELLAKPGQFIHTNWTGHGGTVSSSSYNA
# Mitogen-activated protein kinase 7 (Homo sapiens), sequence (Q13164 whole entry, looked up, the tested form may be a part): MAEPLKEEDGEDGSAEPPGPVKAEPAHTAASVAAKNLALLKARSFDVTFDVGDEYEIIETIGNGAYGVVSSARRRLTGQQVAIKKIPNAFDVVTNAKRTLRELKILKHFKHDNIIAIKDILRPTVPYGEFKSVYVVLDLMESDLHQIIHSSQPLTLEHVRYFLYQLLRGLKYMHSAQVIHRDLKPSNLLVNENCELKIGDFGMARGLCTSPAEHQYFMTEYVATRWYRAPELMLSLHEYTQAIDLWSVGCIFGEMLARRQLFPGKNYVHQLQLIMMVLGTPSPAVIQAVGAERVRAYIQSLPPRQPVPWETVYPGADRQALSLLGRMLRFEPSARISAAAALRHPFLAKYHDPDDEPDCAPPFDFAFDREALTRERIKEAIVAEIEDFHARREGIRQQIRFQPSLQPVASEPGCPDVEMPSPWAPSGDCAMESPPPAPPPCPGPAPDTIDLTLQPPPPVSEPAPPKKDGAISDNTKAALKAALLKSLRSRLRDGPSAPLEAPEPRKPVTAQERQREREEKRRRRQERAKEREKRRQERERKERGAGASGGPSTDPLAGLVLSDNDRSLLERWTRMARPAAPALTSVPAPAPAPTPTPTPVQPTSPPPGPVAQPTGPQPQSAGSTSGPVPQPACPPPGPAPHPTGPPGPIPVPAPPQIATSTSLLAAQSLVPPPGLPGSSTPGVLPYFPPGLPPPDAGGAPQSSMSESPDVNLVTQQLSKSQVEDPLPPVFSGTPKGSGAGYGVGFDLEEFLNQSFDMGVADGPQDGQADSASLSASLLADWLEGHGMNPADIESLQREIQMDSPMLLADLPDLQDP
# NAD(+) hydrolase SARM1 (Homo sapiens), sequence (Q6SZW1 whole entry, looked up, the tested form may be a part): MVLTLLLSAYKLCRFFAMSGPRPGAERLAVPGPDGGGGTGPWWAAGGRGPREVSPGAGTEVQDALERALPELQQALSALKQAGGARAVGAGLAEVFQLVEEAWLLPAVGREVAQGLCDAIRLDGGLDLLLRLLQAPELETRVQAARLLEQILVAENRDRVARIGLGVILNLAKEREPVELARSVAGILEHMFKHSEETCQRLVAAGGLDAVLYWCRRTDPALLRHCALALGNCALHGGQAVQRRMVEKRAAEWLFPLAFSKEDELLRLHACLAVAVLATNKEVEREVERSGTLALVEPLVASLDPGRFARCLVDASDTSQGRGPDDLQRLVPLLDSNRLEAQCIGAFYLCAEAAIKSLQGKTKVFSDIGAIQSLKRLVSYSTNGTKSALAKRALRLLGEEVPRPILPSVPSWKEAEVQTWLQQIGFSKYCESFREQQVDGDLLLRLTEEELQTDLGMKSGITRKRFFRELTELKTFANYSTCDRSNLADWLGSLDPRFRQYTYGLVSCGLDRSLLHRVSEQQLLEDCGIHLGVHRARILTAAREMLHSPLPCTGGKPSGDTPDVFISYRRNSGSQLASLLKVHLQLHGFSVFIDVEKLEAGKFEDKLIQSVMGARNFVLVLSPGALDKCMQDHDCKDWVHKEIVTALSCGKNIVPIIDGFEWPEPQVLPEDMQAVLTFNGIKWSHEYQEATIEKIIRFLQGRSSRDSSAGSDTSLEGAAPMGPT
smiles,measurement,setting,value
CN1CCc2cccc3c2C1Cc1ccc(O)c(O)c1-3 (stereo unspecified),inhibition,[1],1.43%
same,score,[2],0.79
same,rescue above control,[3],3.21
same,cytochrome c release ratio,[4],0.9
same,inhibition of aggregation,[5],85.7%
same,glutamate uptake change,[6],14%
same,inclusion score,[7],2
same,aggregation suppression score,[8],1.03
same,period change,[9],0.35 h (inactive)
same,parasite load remaining,[10],9.7% (inactive) and 18.2% (inactive)
same,viability,[10],65% and 86.9%
same,inhibition,[11],-6% (inactive)
same,inhibition,[12],-2.58% (inactive)
same,red/green cell ratio (normalised),[13],1.13 (inactive)
same,normalised cell number,[13]; [20],1.2
same,normalised cell number,[13]; [21],1.36
same,fold change,[14]; [22],0.965 (inactive) and 0.839 (inactive)
same,fold change,[14]; [23],2.09 and 1.99
same,cell count,[14]; [24],7940 and 8770
same,cell count,[14]; [25],8230 and 10400
same,outcome,[15],inactive
same,z-score,[16],-1.52 (inactive)
N[C@@H](Cc1cc(I)c(Oc2ccc(O)c(I)c2)c(I)c1)C(=O)O,parasite load remaining,[10],78.5% (inactive) and 158% (inactive) and 41% (inactive)
same,viability,[10],96% and 73% and 101%
same,inhibition,[12],0.697% (inactive)
same,red/green cell ratio (normalised),[13],1.24 (inactive)
same,normalised cell number,[13]; [20],0.91
same,normalised cell number,[13]; [21],1.14
same,fold change,[14]; [22],0.925 (inactive) and 0.987 (inactive)
same,fold change,[14]; [23],0.994 and 1.44
same,cell count,[14]; [24],10000 and 11900
same,cell count,[14]; [25],10800 and 12100
same,z-score,[17]; [26],-0.576 (inactive)
same,z-score,[17]; [27],-1.73
same,remaining NAD,[18],10 nM (inactive)
same,luciferase signal,[19],80 AU (inactive)
COc1cc2c(cc1OC)-c1cc3ccc(OC)c(OC)c3c[n+]1CC2,parasite load remaining,[10],110% (inactive) and 92.2% (inactive) and 65.3% (inactive)
same,viability,[10],114% and 73.3% and 79.6%
same,inhibition,[12],-0.646% (inactive) and 1.04% (inactive)
same,red/green cell ratio (normalised),[13],0.85 (inactive) and 0.9 (inactive)
same,normalised cell number,[13]; [20],1.04 and 1.09
same,normalised cell number,[13]; [21],0.88 and 0.98
same,fold change,[14]; [22],0.898 (inactive) and 1 (inactive)
same,fold change,[14]; [23],1.49 and 0.581
same,cell count,[14]; [24],8980 and 7680
same,cell count,[14]; [25],9990 and 7660
same,z-score,[17]; [26],-0.0781 (inactive)
same,z-score,[17]; [27],0.0197
same,luciferase signal,[19],352 AU (active)
NCCCCN,inhibition,[1],-6.18%
same,score,[2],1.21
same,rescue above control,[3],9.16
same,cytochrome c release ratio,[4],0.9
same,inhibition of aggregation,[5],70.6%
same,glutamate uptake change,[6],0.99%
same,inclusion score,[7],2
same,aggregation suppression score,[8],1.37
same,period change,[9],0.01 h (inactive)
same,inhibition,[11],-3% (inactive)
same,inhibition,[12],-11.8% (inactive)
same,red/green cell ratio (normalised),[13],1.04 (inactive)
same,normalised cell number,[13]; [20],0.98
same,normalised cell number,[13]; [21],1.02
same,fold change,[14]; [22],1.02 (inactive)
same,fold change,[14]; [23],1.7
same,cell count,[14]; [24],9820
same,cell count,[14]; [25],9630
same,outcome,[15],inactive
same,luciferase signal,[19],44 AU (inactive)
same,z-score,[16],0.975 (inactive)
CC(C)(C)NC[C@H](O)c1ccc(O)c(CO)c1,inhibition,[12],-0.348% (inactive)
same,red/green cell ratio (normalised),[13],0.77 (inactive)
same,normalised cell number,[13]; [20],1.2
same,normalised cell number,[13]; [21],0.92
same,fold change,[14]; [22],0.873 (inactive)
same,fold change,[14]; [23],1.01
same,cell count,[14]; [24],7950
same,cell count,[14]; [25],9100
same,z-score,[17]; [26],0.715 (inactive)
same,z-score,[17]; [27],-0.611
same,remaining NAD,[18],10 nM (inactive)
same,luciferase signal,[19],112 AU (inactive)
NC(=O)CC[C@H](N)C(=O)O,period change,[9],-0.065 h (inactive)
same,inhibition,[11],-3% (inactive)
same,inhibition,[12],-0.19% (inactive)
same,red/green cell ratio (normalised),[13],0.89 (inactive) and 1.18 (inactive)
same,normalised cell number,[13]; [20],1.22 and 0.97
same,normalised cell number,[13]; [21],1.08 and 1.13
same,fold change,[14]; [22],0.981 (inactive) and 0.937 (inactive)
same,fold change,[14]; [23],0.852 and 0.867
same,cell count,[14]; [24],10400 and 8420
same,cell count,[14]; [25],10600 and 8990
same,outcome,[15],inactive
same,remaining NAD,[18],10 nM (inactive)
same,luciferase signal,[19],40 AU (inactive)
same,z-score,[16],0.01 (inactive)
